In PubChem BioAssay (NCI):
Compounds without any hit were thinned out: in the full panel of roughly 79,000, 15% have a hit. A number with no mark means an inactive call. Activity calls are given as the source filed them. Rule as the data show it: active = growth inhibition above about 70%; inactive = the rest.

Columns and labels:
[1] = NCI Yeast Anticancer Drug Screen. Data for the rad50 strain (AID 155);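 also: 0% = growth of vehicle-only cultures of the same strain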; conditions: S. cerevisiae rad50 strain growth inhibition, hits give high values
How it was run: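 Readout: growth inhibition relative to vehicle-treated cultures. Compound exposure was carried out in a genetically defined yeast strain deficient in DNA damage repair.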

[2] = NCI Yeast Anticancer Drug Screen. Data for the mec2-1 strain (AID 157); conditions: S. cerevisiae mec2-1 strain, hits give high values
How it was run: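 Each compound was tested on mec2-1 yeast, a strain altered in DNA damage repair or cell cycle control. Growth inhibition is reported relative to vehicle.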

[3] = NCI Yeast Anticancer Drug Screen. Data for the sgs1 mgt1 strain (AID 161);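 also: 0% = growth of cultures given vehicle only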; conditions: S. cerevisiae sgs1 mgt1 strain, hits give high values
How it was run: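 Inhibition of yeast growth, normalised to vehicle-treated controls, is reported for a strain bearing genetic alterations in DNA damage repair.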

[4] = NCI Yeast Anticancer Drug Screen. Data for the cln2 rad14 strain (AID 165);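 also: 0% = growth equal to vehicle treated cultures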; conditions: S. cerevisiae cln2 rad14 strain, hits give high values
How it was run: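 Test compounds were added to cln2 rad14 yeast cultures; inhibition of growth was then determined by comparison with vehicle treatment.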

[5] = NCI Yeast Anticancer Drug Screen. Data for the bub3 strain (AID 167); conditions: S. cerevisiae bub3 mutant strain, hits give high values
How it was run: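 Readout: yeast growth inhibition, expressed relative to vehicle-only wells. The test organism is a mutant strain from a panel with lesions in DNA repair or checkpoint genes.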

[6] = NCI Yeast Anticancer Drug Screen. Data for the mlh1 rad18 strain (AID 175); conditions: S. cerevisiae mlh1 rad18 strain growth inhibition, hits give high values
How it was run: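 Inhibition values reflect reduced growth of mutant yeast versus vehicle-treated controls following compound exposure; the mutations affect DNA damage repair.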

[7] = at 5.0 µM (retest, dose inferred, filed as 0.5)
[8] = at 50.0 µM (retest, dose inferred, filed as 5.0)

## COc1cc2c(cc1O)C1C(O)C(O)C=C3CCN(C2)C31 (configuration not stated)
[1]; [7]
  growth inhibition: 4%
[1]; [8]
  growth inhibition: 97% (active)
[1]; at 50.0 µM
  growth inhibition: 85.5% (active)
[2]; [7]
  growth inhibition: 4%
[2]; [8]
  growth inhibition: 97% (active)
[2]; at 50.0 µM
  growth inhibition: 84.8% (active)
[3]; [7]
  growth inhibition: 5%
[3]; [8]
  growth inhibition: 96% (active)
[3]; at 50.0 µM
  growth inhibition: 82.5% (active)
[4]; [7]
  growth inhibition: 14%
[4]; [8]
  growth inhibition: 96% (active)
[4]; at 50.0 µM
  growth inhibition: 84% (active)
[5]; [7]
  growth inhibition: 2%
[5]; [8]
  growth inhibition: 95% (active)
[5]; at 50.0 µM
  growth inhibition: 85.5% (active)
[6]; [7]
  growth inhibition: 3%
[6]; [8]
  growth inhibition: 97% (active)
[6]; at 50.0 µM
  growth inhibition: 86.9% (active)

## CCCCCCCCCCCCNC(=O)NCC(OCC)OCC
[1]; [7]
  growth inhibition: -3%
[1]; [8]
  growth inhibition: 96% (active)
[1]; at 50.0 µM
  growth inhibition: 89.3% (active)
[2]; [7]
  growth inhibition: 2%
[2]; [8]
  growth inhibition: 97% (active)
[2]; at 50.0 µM
  growth inhibition: 91.5% (active)
[3]; [7]
  growth inhibition: 13%
[3]; [8]
  growth inhibition: 95% (active)
[3]; at 50.0 µM
  growth inhibition: 92.3% (active)
[4]; [7]
  growth inhibition: 28%
[4]; [8]
  growth inhibition: 95% (active)
[4]; at 50.0 µM
  growth inhibition: 83.3% (active)
[5]; [7]
  growth inhibition: 12%
[5]; [8]
  growth inhibition: 97% (active)
[5]; at 50.0 µM
  growth inhibition: 91.8% (active)
[6]; [7]
  growth inhibition: -19%
[6]; [8]
  growth inhibition: 96% (active)
[6]; at 50.0 µM
  growth inhibition: 90.3% (active)

## COC(=O)C1=C(NC(=O)Nc2ccc(Cl)cc2)OC(C)(C)C1c1ccc(Cl)cc1 (configuration not stated)
[1]; [7]
  growth inhibition: 87% (active)
[1]; [8]
  growth inhibition: 88% (active)
[1]; at 50.0 µM
  growth inhibition: 96.5% (active)
[2]; [7]
  growth inhibition: 94% (active)
[2]; [8]
  growth inhibition: 94% (active)
[2]; at 50.0 µM
  growth inhibition: 98% (active)
[3]; [7]
  growth inhibition: 85% (active)
[3]; [8]
  growth inhibition: 92% (active)
[3]; at 50.0 µM
  growth inhibition: 97.1% (active)
[4]; [7]
  growth inhibition: 80% (active)
[4]; [8]
  growth inhibition: 87% (active)
[4]; at 50.0 µM
  growth inhibition: 94.8% (active)
[5]; [7]
  growth inhibition: 89% (active)
[5]; [8]
  growth inhibition: 89% (active)
[5]; at 50.0 µM
  growth inhibition: 95.4% (active)
[6]; [7]
  growth inhibition: 85% (active)
[6]; [8]
  growth inhibition: 89% (active)
[6]; at 50.0 µM
  growth inhibition: 96.8% (active)

## O=[N+]([O-])c1c(C=Nc2ccccc2)oc(-c2c(O)ccc3ccccc23)c1-c1c(O)ccc2ccccc12
[1]; [7]
  growth inhibition: 1%
[1]; [8]
  growth inhibition: 2%
[1]; at 50.0 µM
  growth inhibition: 98.7% (active)
[2]; [7]
  growth inhibition: -13%
[2]; [8]
  growth inhibition: -11%
[2]; at 50.0 µM
  growth inhibition: 98.7% (active)
[3]; [7]
  growth inhibition: -7%
[3]; [8]
  growth inhibition: -4%
[3]; at 50.0 µM
  growth inhibition: 98.8% (active)
[4]; [7]
  growth inhibition: -30%
[4]; [8]
  growth inhibition: -26%
[4]; at 50.0 µM
  growth inhibition: 98.5% (active)
[5]; [7]
  growth inhibition: 3%
[5]; [8]
  growth inhibition: 3%
[5]; at 50.0 µM
  growth inhibition: 98.8% (active)
[6]; [7]
  growth inhibition: -2%
[6]; [8]
  growth inhibition: -1%
[6]; at 50.0 µM
  growth inhibition: 98.8% (active)

## O=C(Nc1ccc(Br)cc1)Oc1ccccc1C(=O)Nc1ccccc1
[1]; [7]
  growth inhibition: 6%
[1]; [8]
  growth inhibition: 95% (active)
[1]; at 50.0 µM
  growth inhibition: 79.1% (active)
[2]; [7]
  growth inhibition: 1%
[2]; [8]
  growth inhibition: 96% (active)
[2]; at 50.0 µM
  growth inhibition: 70.3% (active)
[3]; [7]
  growth inhibition: 0%
[3]; [8]
  growth inhibition: 98% (active)
[3]; at 50.0 µM
  growth inhibition: 91% (active)
[4]; [7]
  growth inhibition: 2%
[4]; [8]
  growth inhibition: 94% (active)
[4]; at 50.0 µM
  growth inhibition: 54.2%
[5]; [7]
  growth inhibition: 5%
[5]; [8]
  growth inhibition: 98% (active)
[5]; at 50.0 µM
  growth inhibition: 89.9% (active)
[6]; [7]
  growth inhibition: 4%
[6]; [8]
  growth inhibition: 96% (active)
[6]; at 50.0 µM
  growth inhibition: 97.8% (active)

## CC(=O)N(C)C1=C(Sc2ccc(C)cc2)C(=O)c2ccccc2C1=O
[1]; [7]
  growth inhibition: 95% (active)
[1]; [8]
  growth inhibition: 99% (active)
[1]; at 50.0 µM
  growth inhibition: 99.5% (active)
[2]; [7]
  growth inhibition: 97% (active)
[2]; [8]
  growth inhibition: 100% (active)
[2]; at 50.0 µM
  growth inhibition: 99.7% (active)
[3]; [7]
  growth inhibition: 93% (active)
[3]; [8]
  growth inhibition: 100% (active)
[3]; at 50.0 µM
  growth inhibition: 99.8% (active)
[4]; [7]
  growth inhibition: 83% (active)
[4]; [8]
  growth inhibition: 99% (active)
[4]; at 50.0 µM
  growth inhibition: 99.5% (active)
[5]; [7]
  growth inhibition: 99% (active)
[5]; [8]
  growth inhibition: 99% (active)
[5]; at 50.0 µM
  growth inhibition: 99.6% (active)
[6]; [7]
  growth inhibition: 95% (active)
[6]; [8]
  growth inhibition: 99% (active)
[6]; at 50.0 µM
  growth inhibition: 99.7% (active)

## OC1CN(C2CCCCC2)CC1C1(O)CCN(C2CCCCC2)C1 (configuration not stated)
[1]; [7]
  growth inhibition: 0%
[1]; [8]
  growth inhibition: 6%
[1]; at 50.0 µM
  growth inhibition: 20.1%
[2]; [7]
  growth inhibition: 1%
[2]; [8]
  growth inhibition: 5%
[2]; at 50.0 µM
  growth inhibition: -2.75%
[3]; [7]
  growth inhibition: 0%
[3]; [8]
  growth inhibition: 11%
[3]; at 50.0 µM
  growth inhibition: 12.8%
[4]; [7]
  growth inhibition: 4%
[4]; [8]
  growth inhibition: 10%
[4]; at 50.0 µM
  growth inhibition: 65.7%
[5]; [7]
  growth inhibition: 1%
[5]; [8]
  growth inhibition: 15%
[5]; at 50.0 µM
  growth inhibition: -5.85%
[6]; [7]
  growth inhibition: 3%
[6]; [8]
  growth inhibition: 10%
[6]; at 50.0 µM
  growth inhibition: 20.2%

## O=Cc1cc(-c2ccccc2)n(-c2ccccc2)c1-c1ccccc1
[1]; [7]
  growth inhibition: 18%
[1]; [8]
  growth inhibition: 18%
[1]; at 50.0 µM
  growth inhibition: 64.3%
[2]; [7]
  growth inhibition: 2%
[2]; [8]
  growth inhibition: -3%
[2]; at 50.0 µM
  growth inhibition: 22.2%
[3]; [7]
  growth inhibition: -6%
[3]; [8]
  growth inhibition: 16%
[3]; at 50.0 µM
  growth inhibition: 63%
[4]; [7]
  growth inhibition: -6%
[4]; [8]
  growth inhibition: 27%
[4]; at 50.0 µM
  growth inhibition: 0%
[5]; [7]
  growth inhibition: 0%
[5]; [8]
  growth inhibition: 9%
[5]; at 50.0 µM
  growth inhibition: 35.9%
[6]; [7]
  growth inhibition: -1%
[6]; [8]
  growth inhibition: 16%
[6]; at 50.0 µM
  growth inhibition: 47.3%

## COC(=O)N/N=C(\C)C(CN1CCOCC1)C(c1ccccc1)c1cc2ccccc2oc1=O (configuration not stated)
[1]; [7]
  growth inhibition: 10%
[1]; [8]
  growth inhibition: 57%
[1]; at 50.0 µM
  growth inhibition: -0.75%
[2]; [7]
  growth inhibition: -4%
[2]; [8]
  growth inhibition: 56%
[2]; at 50.0 µM
  growth inhibition: 7.15%
[3]; [7]
  growth inhibition: 14%
[3]; [8]
  growth inhibition: 64%
[3]; at 50.0 µM
  growth inhibition: -5.55%
[4]; [7]
  growth inhibition: 14%
[4]; [8]
  growth inhibition: 70% (active)
[4]; at 50.0 µM
  growth inhibition: 10.9%
[5]; [7]
  growth inhibition: 21%
[5]; [8]
  growth inhibition: 74% (active)
[5]; at 50.0 µM
  growth inhibition: 8.15%
[6]; [7]
  growth inhibition: 7%
[6]; [8]
  growth inhibition: 61%
[6]; at 50.0 µM
  growth inhibition: 2.25%
